Reference: PubChem BioAssay AID1159580 (chemical genetic matrix, 2015)
Hit rate of the full screen: of about 5,500 compounds, about 2,000 (36%) were called active. Inconclusive results (about 18%) are left out. No stated cut-off is given here; in the data, active means normalized growth mostly below about 0.91 (no sharp cut-off); inconclusive means no clear call, values can overlap the other calls; inactive means mostly above about 0.92. The list shows a part of the results.

Experiment: chemical genetic growth profiling, strain panel (AID 1159580);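 further: tested at 20 µM; growth read once vehicle control cultures reached saturation at 30 °C; 1 = growth at the plate median or of vehicle wells; lower values mean less growth of the strain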
Conditions: growth OD

Measured: normalized growth

O=C(O)c1c2ccccc2cc2ccccc12
inactive: S. cerevisiae deletion strains, locus YJR043C, strain POL32, hits give low values 1.04 | S. cerevisiae deletion strains, locus YJR075W, strain HOC1, hits give low values 1.01 | S. cerevisiae deletion strains, locus YKL009W, strain mrt4, hits give low values 0.989 | S. cerevisiae deletion strains, locus YKL068W, hits give low values 0.971 | S. cerevisiae deletion strains, locus YKL085W, strain MDH1 (second series), hits give low values 0.958 | S. cerevisiae deletion strains, locus YKL085W, strain MDH1, hits give low values 0.958 | S. cerevisiae deletion strains, locus YKL160W, strain elf1, hits give low values 0.991 | S. cerevisiae deletion strains, locus YKL190W, strain CNB1, hits give low values 1.02 | S. cerevisiae deletion strains, locus YKR001C, strain vps1, hits give low values 0.981 | S. cerevisiae deletion strains, locus YKR026C, strain gcn3, hits give low values 1 | S. cerevisiae deletion strains, locus YKR091W, strain srl3, hits give low values 0.986 | S. cerevisiae deletion strains, locus YLL001W, strain dnm1, hits give low values 1 | S. cerevisiae deletion strains, locus YLL026W, hits give low values 0.996 | S. cerevisiae deletion strains, locus YLL041C, strain sdh2, hits give low values 0.992 | S. cerevisiae deletion strains, locus YLR027C, strain aat2, hits give low values 0.999 | S. cerevisiae deletion strains, locus YLR039C, strain RIC1, hits give low values 1.04 | S. cerevisiae deletion strains, locus YLR058C, strain SHM2, hits give low values 1.02 | S. cerevisiae deletion strains, locus YLR102C, strain apc9, hits give low values 0.983 | S. cerevisiae deletion strains, locus YLR221C, strain rsa3, hits give low values 0.973 | S. cerevisiae deletion strains, locus YLR258W, strain gsy2, hits give low values 0.992 | S. cerevisiae deletion strains, locus YLR262C, strain YPT6 (second series), hits give low values 0.976 | S. cerevisiae deletion strains, locus YLR262C, strain YPT6, hits give low values 1.03 | S. cerevisiae deletion strains, locus YLR268W, strain sec22, hits give low values 0.986 | S. cerevisiae deletion strains, locus YLR320W, strain mms22, hits give low values 1 | S. cerevisiae deletion strains, locus YLR330W, strain CHS5, hits give low values 1.02 | S. cerevisiae deletion strains, locus YLR342W, strain FKS1 (second series), hits give low values 0.971 | S. cerevisiae deletion strains, locus YLR342W, strain FKS1, hits give low values 1 | S. cerevisiae deletion strains, locus YLR357W, strain rsc2, hits give low values 1.06 | S. cerevisiae deletion strains, locus YLR370C, strain arc18, hits give low values 0.998 | S. cerevisiae deletion strains, locus YLR371W, strain rom2, hits give low values 0.992 | S. cerevisiae deletion strains, locus YLR384C, strain iki3, hits give low values 0.992 | S. cerevisiae deletion strains, locus YLR418C, strain cdc73, hits give low values 0.96 | S. cerevisiae deletion strains, locus YML016C, strain PPZ1, hits give low values 1.01 | S. cerevisiae deletion strains, locus YML032C, strain rad52, hits give low values 0.954 | S. cerevisiae deletion strains, locus YML120C, strain ndi1, hits give low values 0.965 | S. cerevisiae deletion strains, locus YML124C, strain tub3, hits give low values 0.985 | S. cerevisiae deletion strains, locus YMR058W, strain fet3, hits give low values 1.01 | S. cerevisiae deletion strains, locus YMR078C, strain ctf18, hits give low values 0.974 | S. cerevisiae deletion strains, locus YMR125W, strain sto1, hits give low values 1.03 | S. cerevisiae deletion strains, locus YMR129W, hits give low values 0.987 | S. cerevisiae deletion strains, locus YMR205C, strain PFK2, hits give low values 1.01 | S. cerevisiae deletion strains, locus YMR223W, strain ubp8, hits give low values 0.962 | S. cerevisiae deletion strains, locus YMR231W, strain pep5, hits give low values 0.979 | S. cerevisiae deletion strains, locus YMR263W, strain SAP30, hits give low values 1.02 | S. cerevisiae deletion strains, locus YMR307W, strain GAS1, hits give low values 1.13 | S. cerevisiae deletion strains, locus YNL067W, strain RPL9B, hits give low values 1.02 | S. cerevisiae deletion strains, locus YNL071W, strain lat1, hits give low values 0.948 | S. cerevisiae deletion strains, locus YNL128W, strain TEP1, hits give low values 1.02 | S. cerevisiae deletion strains, locus YNL153C, strain GIM3, hits give low values 1.02 | S. cerevisiae deletion strains, locus YNL209W, strain ssb2, hits give low values 1 | S. cerevisiae deletion strains, locus YNL233W, strain BNI4, hits give low values 1.02 | S. cerevisiae deletion strains, locus YNL248C, strain rpa49, hits give low values 0.993 | S. cerevisiae deletion strains, locus YNL250W, strain rad50, hits give low values 0.965 | S. cerevisiae deletion strains, locus YNL271C, strain bni1, hits give low values 0.949 | S. cerevisiae deletion strains, locus YNL298W, strain CLA4, hits give low values 0.948 | S. cerevisiae deletion strains, locus YNL307C, strain MCK1, hits give low values 0.969 | S. cerevisiae deletion strains, locus YNL322C, strain KRE1 (second series), hits give low values 0.998 | S. cerevisiae deletion strains, locus YNL322C, strain KRE1, hits give low values 1.02 | S. cerevisiae deletion strains, locus YNR049C, strain mso1, hits give low values 1.01 | S. cerevisiae deletion strains, locus YNR052C, strain pop2, hits give low values 0.982 | S. cerevisiae deletion strains, locus YOL006C, strain TOP1, hits give low values 0.989 | S. cerevisiae deletion strains, locus YOL012C, strain htz1 0.952 | S. cerevisiae deletion strains, locus YOL147C, strain pex11, hits give low values 0.986 | S. cerevisiae deletion strains, locus YOR001W, strain rrp6, hits give low values 0.957 | S. cerevisiae deletion strains, locus YOR061W, strain CKA2, hits give low values 1.01 | S. cerevisiae deletion strains, locus YOR069W, strain VPS5, hits give low values 1.01 | S. cerevisiae deletion strains, locus YOR070C, strain gyp1, hits give low values 0.999 | S. cerevisiae deletion strains, locus YOR080W, strain dia2, hits give low values 1.01 | S. cerevisiae deletion strains, locus YOR083W, strain WHI5, hits give low values 0.915 | S. cerevisiae deletion strains, locus YOR106W, strain vam3, hits give low values 0.95 | S. cerevisiae deletion strains, locus YOR136W, strain idh2, hits give low values 0.978 | S. cerevisiae deletion strains, locus YOR144C, strain elg1, hits give low values 0.987 | S. cerevisiae deletion strains, locus YOR184W, strain ser1, hits give low values 0.965 | S. cerevisiae deletion strains, locus YOR265W, strain rbl2, hits give low values 0.996 | S. cerevisiae deletion strains, locus YOR270C, strain vph1, hits give low values 0.973 | S. cerevisiae deletion strains, locus YOR290C, strain snf2, hits give low values 0.999 | S. cerevisiae deletion strains, locus YOR316C, strain cot1, hits give low values 0.983 | S. cerevisiae deletion strains, locus YPL051W, strain arl3, hits give low values 0.982 | S. cerevisiae deletion strains, locus YPL055C, strain LGE1, hits give low values 1.03 | S. cerevisiae deletion strains, locus YPL078C, strain atp4, hits give low values 1 | S. cerevisiae deletion strains, locus YPL106C, strain sse1, hits give low values 0.947 | S. cerevisiae deletion strains, locus YPL240C, strain hsp82, hits give low values 0.994 | S. cerevisiae deletion strains, locus YPL241C, strain CIN2, hits give low values 0.982 | S. cerevisiae deletion strains, locus YPR119W, strain clb2, hits give low values 0.979 | S. cerevisiae deletion strains, locus YPR141C, strain kar3, hits give low values 0.948 | S. cerevisiae deletion strains, locus YPR163C, strain tif3, hits give low values 0.984 | S. cerevisiae deletion strains, locus YPR167C, strain met16, hits give low values 0.987 | S. cerevisiae deletion strains, strain wtn01, hits give low values 0.987 | S. cerevisiae strains, strain wild type, hits give low values 1.01
